The text below walks through data of PubChem BioAssay (EPA / NIEHS).

Molecules are shown by their SMILES. Records with an inconclusive call do not appear. Active and inactive are the calls of the source. The calls were made as follows, unless noted: active = hit-call score of the fitted dose curve at least 0.9, where 1 is the maximum; inactive = score below 0.9.

Test [1] addresses Hepatocyte nuclear factor 4-alpha (Homo sapiens) (UniProt P41235). The test is described as follows: ATG_HNF4a_TRANS: Attagene TRANS-FACTORIAL HepG2 Assay for human Hepatocyte Nuclear Factor 4 alpha (HNF4a) (AID 2282982; active = hit-call score of the fitted dose curve at least 0.9, where 1 is the maximum). Conditions: HepG2 HNF4a transactivation reporter, mRNA readout. The gist of the method:
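Using HepG2 liver cells transfected with GAL4-UAS reporter units, chemical-induced mRNA increases were assessed after 24 hours. Fluorescent RT-PCR fragments were separated by capillary electrophoresis and compared with DMSO negative controls.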

The nature of test [2]: ATG_M_06_TRANS: Attagene TRANS-FACTORIAL HepG2 Assay for M06 Transcription Factor (Internal Marker) (AID 2282983; active = hit-call score of the fitted dose curve at least 0.9, where 1 is the maximum). The settings on record: HepG2 Attagene TRANS M06 internal marker reporter. The essentials:
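Background-control reporter readout: after 24 h chemical exposure of transiently transfected HepG2 (GAL4-UAS reporter units), mRNA quantified by RT-PCR with fluorescent labeling and capillary electrophoresis. Gain-of-signal fitting against DMSO baseline.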

Test [3] addresses Nuclear receptor subfamily 4 group A member 2 (Homo sapiens) (UniProt P43354). As to the kind of experiment: ATG_NURR1_TRANS: Attagene TRANS-FACTORIAL HepG2 Assay for human Nuclear Receptor Related Protein 1 (NURR1) (AID 2282985; active = hit-call score of the fitted dose curve at least 0.9, where 1 is the maximum). The settings on record: HepG2 Attagene TRANS reporter, mRNA readout. The gist of the method:
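Chimeric NR-Gal4 proteins were expressed in human HepG2 cells bearing GAL4-UAS reporter units, and induced reporter mRNA was quantified 24 h post-dosing by RT-PCR and capillary electrophoresis.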

For test [4], the target named is Transcriptional activator Myb (Homo sapiens) (UniProt P10242). The test is described as follows: ATG_Myb_CIS: Attagene CIS-FACTORIAL HepG2 Assay for human Myeloblastosis (Myb) Proto-Oncogene Transcription Factor (AID 2282986). The settings on record: HepG2 Attagene CIS-FACTORIAL Myb reporter transcription; actives raise or lower the signal. The gist of the method: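 Using HepG2 liver cells bearing transiently transfected cis-promoter reporter constructs, the assay measures induction or loss of reporter mRNA after 24 hours of dosing. Detection used fluorescently labeled RT-PCR products separated by capillary electrophoresis.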
Chain of Transcriptional activator Myb (Homo sapiens) (P10242 whole entry, looked up): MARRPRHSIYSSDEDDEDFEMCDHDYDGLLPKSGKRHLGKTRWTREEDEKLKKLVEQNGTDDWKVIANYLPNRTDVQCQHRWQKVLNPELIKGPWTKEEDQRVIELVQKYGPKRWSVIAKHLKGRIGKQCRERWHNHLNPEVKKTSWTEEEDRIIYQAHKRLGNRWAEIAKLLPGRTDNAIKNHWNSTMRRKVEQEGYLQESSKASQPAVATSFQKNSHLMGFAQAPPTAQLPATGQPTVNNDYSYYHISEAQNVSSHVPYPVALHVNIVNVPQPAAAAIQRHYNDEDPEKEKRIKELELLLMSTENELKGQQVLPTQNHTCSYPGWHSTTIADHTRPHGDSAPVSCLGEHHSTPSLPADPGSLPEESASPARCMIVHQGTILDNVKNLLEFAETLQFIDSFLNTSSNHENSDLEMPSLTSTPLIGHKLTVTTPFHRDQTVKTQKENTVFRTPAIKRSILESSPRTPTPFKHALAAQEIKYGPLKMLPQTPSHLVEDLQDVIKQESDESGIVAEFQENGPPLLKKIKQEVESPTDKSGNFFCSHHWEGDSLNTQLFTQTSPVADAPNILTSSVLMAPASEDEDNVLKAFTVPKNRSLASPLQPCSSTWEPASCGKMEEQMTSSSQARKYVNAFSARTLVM

Test [5] has as its target Nuclear respiratory factor 1 (Homo sapiens) (UniProt Q16656). The test is described as follows: ATG_NRF1_CIS: Attagene CIS-FACTORIAL HepG2 Assay for human Nuclear Respiratory Factor 1 (NRF1) Orphan Gene (AID 2282987). Conditions: HepG2 NRF1 cis-element reporter, Attagene multiplex; actives raise or lower the signal. The essentials:
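Reporter mRNA induction or loss in HepG2 cells after 24 h dosing; cis-regulated reporter constructs report endogenous transcription-factor activity. Quantified by RT-PCR/capillary electrophoresis fluorescence, DMSO-referenced.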

The nature of test [6]: ATG_NFI_CIS: Attagene CIS-FACTORIAL HepG2 Assay for human Nuclear Factor I (NFI) (AID 2282989). The settings on record: HepG2 cis-regulatory reporter, NFI response element transcription; actives raise or lower the signal. The essentials: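 Transient MRTU transfection of HepG2 → 24 h chemical dosing → total RNA, oligo(dT) RT → PCR, 6-FAM primer extension, HpaI cut → capillary electrophoresis. Endpoint fitted bidirectionally relative to DMSO.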

Test [7] addresses Myc proto-oncogene protein (Homo sapiens) (UniProt P01106). The test is described as follows: ATG_Myc_CIS: Attagene CIS-FACTORIAL HepG2 Assay for human Myelocytomatosis (Myc) Proto-Oncogene Transcription Factor (AID 2282990). Conditions: HepG2, Attagene cis-reporter transcription factor activity; actives raise or lower the signal. The gist of the method:
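HepG2 cells transiently transfected with multiple cis-promoter-driven reporter transcription units, so endogenous TF activity is read. After 24 h compound exposure, reporter mRNA was quantified by RT-PCR, 6-FAM labelling, HpaI digestion and capillary electrophoresis; bidirectional fit versus DMSO.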

Test [8] in a line: ATG_NF_kB_CIS: Attagene CIS-FACTORIAL HepG2 Assay for human Nuclear Factor Kappa B (NF-kB) (AID 2282991). Conditions: HepG2 Attagene cis-factorial NF-kB reporter mRNA; actives raise or lower the signal. The essentials:
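DMSO served as negative control and baseline for bidirectional curve fitting. Transiently transfected HepG2 cells were dosed for 24 h, then reporter transcripts were measured by RT-PCR with capillary electrophoresis detection.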

A short description of test [9]: ATG_NRF2_ARE_CIS: Attagene CIS-FACTORIAL HepG2 Assay for human Nuclear Factor Erythroid 2 Related Factor 2 (NFR2) response to Antioxidant Response Elements (ARE) (AID 2282992). The settings on record: HepG2 Attagene ARE/NRF2 reporter, transcription factor activity; actives raise or lower the signal. The essentials:
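Endogenous transcription factor activity read out as reporter transcript levels (RT-PCR plus capillary electrophoresis, fluorescence) in transiently transfected HepG2 cells. Measured at 24 h after dosing; gain or loss of signal fitted versus DMSO.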

A short description of test [10]: ATG_Oct_MLP_CIS: Attagene CIS-FACTORIAL HepG2 Assay for human Octamer-Binding Transcription Factor (Oct) (AID 2282993). The settings on record: HepG2 Attagene cis-factorial Oct reporter, mRNA; actives raise or lower the signal. The essentials: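 Transient MRTU transfection of HepG2 → 24 h compound treatment → RNA isolation, reverse transcription, PCR → 6-FAM primer extension, HpaI digest → capillary electrophoresis. Activity fitted both directions against DMSO.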

For test [11], the target named is Cellular tumor antigen p53 (Homo sapiens) (UniProt P04637). The test is described as follows: ATG_p53_CIS: Attagene CIS-FACTORIAL HepG2 Assay for human p53 Transcription Factor (AID 2282994). The settings on record: HepG2 p53 cis-element reporter, Attagene mRNA; actives raise or lower the signal. The gist of the method:
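Endogenous p53 activity read in transiently transfected HepG2 from a cis-element-driven reporter transcript after 24 h exposure. RNA reverse-transcribed, PCR-amplified, fluorescently labelled and sized by capillary electrophoresis; gain or loss fitted against DMSO baseline.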

The nature of test [12]: ATG_M_32_TRANS: Attagene TRANS-FACTORIAL HepG2 Assay for M32 Transcription Factor (Internal Marker) (AID 2282984; active = hit-call score of the fitted dose curve at least 0.9, where 1 is the maximum;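 also: transcript level of a background control reporter unit measured by RT-PCR and capillary electrophoresis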). The settings on record: HepG2 Attagene TRANS M32 internal marker reporter. The gist of the method:
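Fluorescence-detected mRNA induction, HepG2 liver cells, 24 h after dosing. Multiple GAL4-UAS reporter units introduced by transient transfection; background-control endpoint analysed for gain of signal against DMSO.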

For test [13], the target named is Oxysterols receptor LXR-beta (Homo sapiens) (UniProt P55055). As to the kind of experiment: ATG_LXRb_TRANS: Attagene TRANS-FACTORIAL HepG2 Assay for human Liver X Receptor beta (LXRb) (AID 2282981; active = hit-call score of the fitted dose curve at least 0.9, where 1 is the maximum). The settings on record: HepG2 Attagene TRANS GAL4-LXRb reporter, mRNA. The essentials: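 Liver-derived HepG2 cells transfected with Gal4-responsive reporters were dosed for 24 h. Activation was scored as rise in reporter mRNA, by RT-PCR and capillary electrophoresis, above DMSO baseline.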
Chain of Oxysterols receptor LXR-beta (Homo sapiens) (P55055 whole entry, looked up, the tested form may be a part): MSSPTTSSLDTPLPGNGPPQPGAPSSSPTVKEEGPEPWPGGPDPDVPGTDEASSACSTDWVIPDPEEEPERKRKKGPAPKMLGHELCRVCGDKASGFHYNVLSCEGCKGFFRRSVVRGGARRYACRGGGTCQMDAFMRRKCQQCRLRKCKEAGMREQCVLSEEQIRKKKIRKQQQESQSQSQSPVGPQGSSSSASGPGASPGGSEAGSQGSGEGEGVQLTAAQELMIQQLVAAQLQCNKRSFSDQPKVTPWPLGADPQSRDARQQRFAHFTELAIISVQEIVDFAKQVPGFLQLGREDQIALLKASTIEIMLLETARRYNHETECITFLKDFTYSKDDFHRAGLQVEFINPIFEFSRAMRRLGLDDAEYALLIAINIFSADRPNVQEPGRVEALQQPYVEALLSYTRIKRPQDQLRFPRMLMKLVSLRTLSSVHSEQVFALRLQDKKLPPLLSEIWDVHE

The nature of test [14]: BSK_3C_TissueFactor: BioMAP Diversity Plus: 3C Assay for Tissue Factor Biomarker Activity (AID 2282997). Conditions: BioMAP 3C HUVEC, tissue factor biomarker readout; actives raise or lower the signal. The essentials: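 Tissue factor on primary human umbilical vein endothelium was read by ELISA 24 h after dosing, gain or loss relative to DMSO. Cytotoxicity ran alongside via SRB (0.1%, TCA-fixed, 560 nm).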

The nature of test [15]: BSK_3C_uPAR: BioMAP Diversity Plus: 3C Assay for Urokinase-type plasminogen activator receptor (uPAR) Biomarker Activity (AID 2282998). Conditions: BioMAP 3C HUVEC, uPAR biomarker ELISA; actives raise or lower the signal. The essentials: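 ELISA readout of uPAR on human vascular endothelium (umbilical vein primary cells), taken 24 h after chemical dosing. Increases and decreases are both fitted relative to DMSO vehicle.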
On the technique in general: ELISA stands for enzyme-linked immunosorbent assay.

For test [16], the target named is Oxysterols receptor LXR-alpha (Homo sapiens) (UniProt Q13133). The test is described as follows: ATG_LXRa_TRANS: Attagene TRANS-FACTORIAL HepG2 Assay for human Liver X Receptor alpha (LXRa) (AID 2282980; active = hit-call score of the fitted dose curve at least 0.9, where 1 is the maximum). Conditions: HepG2 Attagene TRANS reporter, LXRa transactivation. The gist of the method:
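Chemical-induced reporter mRNA measured by RT-PCR with fluorescent labelling and capillary electrophoresis after 24 h dosing of transiently transfected HepG2 cells expressing exogenous NR-Gal4 chimeras; increases scored against DMSO baseline.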

Chain of Oxysterols receptor LXR-alpha (Homo sapiens) (Q13133 whole entry, looked up, the tested form may be a part): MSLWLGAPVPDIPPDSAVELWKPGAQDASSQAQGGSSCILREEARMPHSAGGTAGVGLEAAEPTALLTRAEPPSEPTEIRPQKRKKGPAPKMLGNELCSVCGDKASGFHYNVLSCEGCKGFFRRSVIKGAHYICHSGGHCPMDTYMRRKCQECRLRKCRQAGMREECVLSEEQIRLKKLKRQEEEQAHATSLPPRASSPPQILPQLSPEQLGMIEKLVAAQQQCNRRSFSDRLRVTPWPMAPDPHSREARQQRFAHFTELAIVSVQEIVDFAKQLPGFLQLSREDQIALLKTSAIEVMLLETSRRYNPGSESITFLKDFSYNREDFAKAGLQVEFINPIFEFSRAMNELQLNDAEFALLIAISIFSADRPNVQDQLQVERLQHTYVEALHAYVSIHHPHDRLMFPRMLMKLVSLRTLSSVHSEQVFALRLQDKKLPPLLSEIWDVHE
Chain of Nuclear respiratory factor 1 (Homo sapiens) (Q16656 whole entry, looked up): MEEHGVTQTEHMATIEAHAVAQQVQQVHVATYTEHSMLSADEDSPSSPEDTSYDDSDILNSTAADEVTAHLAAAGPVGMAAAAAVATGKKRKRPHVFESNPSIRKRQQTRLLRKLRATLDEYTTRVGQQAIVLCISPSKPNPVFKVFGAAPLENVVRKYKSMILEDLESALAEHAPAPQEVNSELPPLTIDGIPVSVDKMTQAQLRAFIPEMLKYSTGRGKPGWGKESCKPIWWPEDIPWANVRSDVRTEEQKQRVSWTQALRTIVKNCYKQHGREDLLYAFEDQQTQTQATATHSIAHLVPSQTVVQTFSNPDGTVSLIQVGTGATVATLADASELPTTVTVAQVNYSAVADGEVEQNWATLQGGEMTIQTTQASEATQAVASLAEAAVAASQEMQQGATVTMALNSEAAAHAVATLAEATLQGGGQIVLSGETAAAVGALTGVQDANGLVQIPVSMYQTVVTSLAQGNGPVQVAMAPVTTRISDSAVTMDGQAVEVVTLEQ
Chain of Cellular tumor antigen p53 (Homo sapiens) (P04637 whole entry, looked up): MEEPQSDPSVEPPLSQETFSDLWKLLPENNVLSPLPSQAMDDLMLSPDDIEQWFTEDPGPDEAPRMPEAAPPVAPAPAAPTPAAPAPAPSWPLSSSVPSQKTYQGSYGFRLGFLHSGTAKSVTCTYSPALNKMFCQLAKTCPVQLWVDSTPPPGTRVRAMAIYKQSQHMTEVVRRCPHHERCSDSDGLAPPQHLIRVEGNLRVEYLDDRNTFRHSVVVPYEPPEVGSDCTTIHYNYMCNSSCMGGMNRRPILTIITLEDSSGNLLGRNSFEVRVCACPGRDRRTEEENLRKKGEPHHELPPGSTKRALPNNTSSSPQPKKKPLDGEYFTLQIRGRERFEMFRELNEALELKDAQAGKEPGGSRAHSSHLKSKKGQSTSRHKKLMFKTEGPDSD
Chain of Hepatocyte nuclear factor 4-alpha (Homo sapiens) (P41235 whole entry, looked up, the tested form may be a part): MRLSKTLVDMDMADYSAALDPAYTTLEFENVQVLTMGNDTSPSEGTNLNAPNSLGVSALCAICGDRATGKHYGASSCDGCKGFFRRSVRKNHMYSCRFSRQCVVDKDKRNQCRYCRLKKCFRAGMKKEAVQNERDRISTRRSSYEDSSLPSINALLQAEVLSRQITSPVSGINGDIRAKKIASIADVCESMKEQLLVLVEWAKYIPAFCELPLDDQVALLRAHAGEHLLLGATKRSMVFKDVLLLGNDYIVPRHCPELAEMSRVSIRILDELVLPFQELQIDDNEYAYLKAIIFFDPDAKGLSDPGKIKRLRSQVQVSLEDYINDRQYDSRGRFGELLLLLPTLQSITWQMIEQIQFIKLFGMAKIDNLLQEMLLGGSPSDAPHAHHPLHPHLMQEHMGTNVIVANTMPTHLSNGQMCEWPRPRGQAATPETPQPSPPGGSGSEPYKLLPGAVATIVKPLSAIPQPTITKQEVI
Chain of Nuclear receptor subfamily 4 group A member 2 (Homo sapiens) (P43354 whole entry, looked up, the tested form may be a part): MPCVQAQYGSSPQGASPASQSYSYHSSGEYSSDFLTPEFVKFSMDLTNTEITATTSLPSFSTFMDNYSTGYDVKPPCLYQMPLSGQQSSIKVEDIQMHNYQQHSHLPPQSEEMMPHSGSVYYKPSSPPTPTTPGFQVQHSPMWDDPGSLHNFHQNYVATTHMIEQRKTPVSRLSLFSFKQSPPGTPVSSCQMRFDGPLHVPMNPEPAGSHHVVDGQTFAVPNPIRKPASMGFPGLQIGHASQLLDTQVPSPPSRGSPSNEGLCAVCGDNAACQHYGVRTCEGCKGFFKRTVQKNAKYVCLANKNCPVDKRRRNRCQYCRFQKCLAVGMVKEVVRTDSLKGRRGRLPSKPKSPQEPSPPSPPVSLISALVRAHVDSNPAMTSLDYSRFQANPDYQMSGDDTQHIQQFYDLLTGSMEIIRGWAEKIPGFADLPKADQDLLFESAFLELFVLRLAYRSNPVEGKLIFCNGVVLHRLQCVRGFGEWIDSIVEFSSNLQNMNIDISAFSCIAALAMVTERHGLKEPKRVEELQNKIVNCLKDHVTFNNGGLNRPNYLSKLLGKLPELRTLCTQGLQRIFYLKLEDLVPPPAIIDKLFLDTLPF
Chain of Myc proto-oncogene protein (Homo sapiens) (P01106 whole entry, looked up): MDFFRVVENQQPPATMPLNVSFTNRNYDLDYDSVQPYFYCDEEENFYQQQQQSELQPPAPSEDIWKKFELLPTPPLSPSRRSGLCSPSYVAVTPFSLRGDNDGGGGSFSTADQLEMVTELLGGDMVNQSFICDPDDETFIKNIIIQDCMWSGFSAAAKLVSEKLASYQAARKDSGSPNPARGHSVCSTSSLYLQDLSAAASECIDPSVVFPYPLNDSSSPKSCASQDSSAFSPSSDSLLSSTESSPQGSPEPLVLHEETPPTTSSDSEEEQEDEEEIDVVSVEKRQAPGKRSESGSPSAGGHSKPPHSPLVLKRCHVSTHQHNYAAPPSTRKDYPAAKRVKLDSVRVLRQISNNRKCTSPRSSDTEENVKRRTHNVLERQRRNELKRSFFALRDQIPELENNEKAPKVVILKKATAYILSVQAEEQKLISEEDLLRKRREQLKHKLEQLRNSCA

As to `CC(C)CC(=O)OCc1ccccc1`, the call in test [1], in test [2], in test [3], in test [4], in test [5] and in test [6] was inactive. Moreover, the result in test [7], in test [8], in test [9], in test [10] and in test [11] was inactive.
Regarding `O=C(O)/C=C/c1ccccc1`, the compound was classed as inactive in test [12], in [3], in [4], in [5], in test [6] and in [7]. For the same compound, the outcome in test [8], in [9], in test [10] and in test [11] was inactive.
Take `Nc1ccnc(=O)[nH]1`: the compound was classed as inactive in [13], in [2], in [12], in test [4], in test [6] and in [7]. Besides, the outcome in test [8], in test [9], in test [10] and in test [11] was inactive.
As usually defined, the AC50 is the concentration at which the activity in the assay is half-maximal. Turning to `C=CC(=O)NCOCCCC`, the compound was classed as inactive in test [2], in test [12], in [3], in test [4], in test [5] and in test [6]. Besides, the compound was called inactive in test [7], in test [10], in test [14] and in test [15]. Further, the AC50 in test [9] was 66.5 µM (active).
For the compound `O=C(O)CCC(=O)O`, the call in [16], in test [3], in [4], in [5], in test [6] and in [7] was inactive. For the same compound, the call in [8] and in [10] was inactive.
For `CC(C)c1ccc(O)c(C(C)C)c1`, the outcome in [16], in test [2], in test [3], in test [4], in test [5] and in [6] was inactive. Moreover, the outcome in [7], in test [8] and in [11] was inactive. For the same compound, the AC50 in test [9] is 24.6 µM (active).
As to `CC(CC(C)C)=NO`, the compound was called inactive in test [4], in test [5], in [6], in [7], in test [8] and in test [9]. In test [11], the call was inactive.
Consider `Cc1cc(C)c(C=O)c(C)c1`, for which the outcome in test [13], in [1], in [4], in [5], in [6] and in test [7] was inactive. The compound was called inactive in test [9] and in test [11].
For `CC1=CCC2CC1C2(C)C` (configuration not stated), the result in test [1], in test [2], in [3], in test [4], in test [5] and in [6] was inactive. In addition, the compound was called inactive in test [7], in test [8], in [9] and in test [10].
Consider `CCCCCCCO`, for which the compound was called inactive in test [16], in test [2], in test [12], in [3], in test [4] and in test [5]. Also, the outcome in [6], in test [7], in [8], in test [10], in test [14] and in [15] was inactive.
